HPGD block – blocks human HPGD enzyme activity; 150,000 tested, 4.3% active; purified HPGD, NADH fluorescence kinetic, PGE2 substrate; AID 894; Potency, µM, without a hit: at the top dose activity change, negative = inhibition, actives largely listed as inhibitors; P15428; active means well fitted inhibition curve with a large enough effect, not every such curve was filed as active; inconclusive means small, poorly fitted or top-dose-only effect, or another doubt; inactive means no such curve, though single readings can be large or run the other way
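NADH formation kinetics: reaction with 30 uM PGE2 and 1 mM NAD+ (final), 20 nM enzyme, Tris-HCl pH 8 with Tween 20, after 15 min compound preincubation at room temperature. Fluorescence change, last versus first of five reads.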
p53ts 39C tox – cytotoxicity in p53ts cells at nonpermissive temperature; H1299-p53A138V viability at 39C, ATP luminescence, 24 h; Potency, µM (series often up to 46.1 µM), for inactives: top-dose activity change, negative = cell killing, hits mostly cytotoxic; 130,000 tested, 1.5% active; further: nearly all actives have a fitted effect of over 55% in size
p53ts 32C kill – cytotoxicity in p53ts cells at permissive temperature; Potency, µM (doses to about 46.1 µM), inactives show top-dose activity change, negative = cytotoxicity, hits mostly cytotoxic; H1299-p53A138V at 32C, ATP luminescence viability, 24 h; 130,000 tested, 0.93% active;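 further: 0% = DMSO and -100% = full killing by reference compound; nearly all actives have a fitted effect of over 55% in size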
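ATP-content luminescence (ATPlite) read-out after 24 h compound exposure at 32C in H1299-p53A138V cells (600/well). Tested up to 46 uM. Normalized to DMSO (0%) and 100 uM tamoxifen (100% killing); Hill-fit AC50.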
12-hLO inh – blocks human 12-lipoxygenase activity. P18054. purified 12-hLO, xylenol orange hydroperoxide absorbance. Potency, µM (highest dose often 57.1 µM), for the others: at the highest dose activity change, negative = inhibition, usual class: inhibitors. 150,000 tested, 0.12% active. AID 1452; further: nearly all actives have a fitted effect of over 55% in size
Target sequence (P18054 whole entry, looked up): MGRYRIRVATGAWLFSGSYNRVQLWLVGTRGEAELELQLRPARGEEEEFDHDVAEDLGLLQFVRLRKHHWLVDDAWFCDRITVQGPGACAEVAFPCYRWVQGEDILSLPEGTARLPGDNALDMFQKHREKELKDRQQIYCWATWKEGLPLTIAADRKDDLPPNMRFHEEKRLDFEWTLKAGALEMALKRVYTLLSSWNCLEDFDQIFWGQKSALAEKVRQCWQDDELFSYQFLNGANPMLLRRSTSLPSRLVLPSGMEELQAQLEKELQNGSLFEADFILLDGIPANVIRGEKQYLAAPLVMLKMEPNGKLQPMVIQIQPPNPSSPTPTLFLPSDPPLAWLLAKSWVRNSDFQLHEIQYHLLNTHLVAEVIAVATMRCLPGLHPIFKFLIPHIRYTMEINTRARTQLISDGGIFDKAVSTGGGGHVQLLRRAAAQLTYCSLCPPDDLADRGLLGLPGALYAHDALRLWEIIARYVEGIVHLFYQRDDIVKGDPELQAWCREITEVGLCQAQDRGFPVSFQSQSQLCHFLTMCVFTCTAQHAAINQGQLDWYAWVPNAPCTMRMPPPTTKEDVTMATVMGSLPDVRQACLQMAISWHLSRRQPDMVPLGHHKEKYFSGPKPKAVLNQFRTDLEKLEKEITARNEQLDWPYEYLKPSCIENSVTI
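150 nM 12hLO, 25 mM Hepes pH 7.0 + 0.01% Triton X-100; cpd preinc 15 min RT; 40 uM arachidonic acid, 30 min RT; Fe-XO 30 min; A573/A405 ratio as read-out.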
Starred values were filed as active, the others as inactive; ? = inconclusive; / = no result shown; [ ] = another dose, or the depositor's remark. Compounds with a hit are over-represented: about 4.4% of the library has one in this group of screens. Unless noted, the call rests on the fitted dose curve; in most records, active means well fitted curve in the direction sought with a large enough effect; inconclusive means small, poorly fitted or top-dose-only effect, or another doubt; inactive means no such curve, though single readings can be large; an effect the other way counts as inactive or inconclusive. Unless noted, on the % scale 0 is the no-effect control and ±100 the full control effect; potency means the concentration at half of the fitted maximal effect.

SMILES	HPGD block	p53ts 39C tox	p53ts 32C kill	12-hLO inh
Oc1[nH]c2ccccc2c1C=Nc1ccc2c(c1)OCCO2	/	13µM*	?	-24%
O=C(NCC1CCCO1)c1sc(=S)n2c1[nH]c(=O)c1ccc(C(=O)N3CCCCC3)cc12 (stereo unspecified)	0.45µM*	-8%	-6%	-16%
CCC(C)c1ccc(NC(=O)c2cccs2)cc1 (stereo unspecified)	-19%	/	/	4%
Cc1cc(NS(=O)(=O)N(C)C)ccc1C(C)C	16µM*	/	/	4%
Cc1c2cnn(-c3ccccc3)c(=O)c2c(C)n1CCCC(=O)Nc1ccc(F)cc1F	/	8%	-5%	/
C=CCn1c(SCc2ccc(F)cc2)nc2c1c(=O)[nH]c(=O)n2C	-6%	/	/	-2%
COc1ccc2c(c1)c1c(c(=O)n(-c3ccc(OC)c(OC)c3)c(=O)n1Cc1ccc(F)cc1)n2C	/	-3%	-3%	/
Cc1nn(-c2ccccc2)c(Cl)c1C(=O)N1CCN(c2ncnc3c2cnn3-c2ccccc2)CC1	?	?	10µM*	3%
COc1ccc(O)c(C(=O)CC(=O)c2ccc(F)cc2)c1	-29%	6.3µM*	6.3µM*	?
Cc1ccc(C)c(Cn2c3ccccc3c3cnn(CC(=O)NC(C)CCc4ccccc4)c(=O)c32)c1 (stereo unspecified)	/	5µM*	-27%	/
COc1ccc(CCN2CC34C=CC(O3)C(C(=O)NCc3ccccc3)C4C2=O)cc1OC (stereo unspecified)	10µM*	6%	-7%	-2%
CCOC(=O)c1ccc(N2C(=O)c3n[nH]c(-c4cccs4)c3C2c2ccc(C(C)C)cc2)cc1 (stereo unspecified)	/	10µM*	?	/
CC(C)Oc1cccc(C(=O)Nc2ccc(CN3CCOCC3)cc2)c1	-7%	-20%	-16%	1%
Cc1cccc(CS(=O)(=O)c2nnc([C@H](Cc3ccccc3)NC(=O)OC(C)(C)C)o2)c1	14µM*	/	/	-7%
O=C1CC(SCc2nc3ccccc3[nH]2)C(=O)N1c1ccc(Cl)cc1 (stereo unspecified)	-10%	/	/	-20%
C/C(CCC(=O)OC[C@@H]1O[C@H](C#Cc2ccccc2)C=C[C@@H]1Oc1ccc(C)cc1)=N/O[C@@H](C)c1cn([C@H]2COC[C@H]2O)nn1	/	0%[9.22 µM]	1%[9.22 µM]	/
CCn1c(=O)cc(OCC(=O)N2CCN(c3cccc(Cl)c3)CC2)c2ccccc21	/	3%	11%	/
Cc1cc(C)cc(NC(=O)CSc2nc(=O)n(Cc3ccccn3)c3c2CCC3)c1	/	9%	0%	/
c1ccc(-n2c(SCC3CCCCO3)nnc2-c2cnccn2)cc1 (stereo unspecified)	28µM*	10%	3%	-4%
FC(F)(F)c1cccc(Nc2c3c(nc4ccc(Cl)cc24)CCC3)c1	/	13µM*	11µM*	/
CC(=O)c1ccsc1-c1c(C)cc2oc(=O)cc(-c3ccccc3)c2c1C	40µM*	/	/	-3%[0.00818 µM]
COc1ccc(CCCC(=O)NCc2ccccc2)cc1C	16µM*	/	/	-4%
c1ccc(Cc2nn3c(C4COc5ccccc5O4)nnc3s2)cc1 (stereo unspecified)	8.9µM*	4%	-9%	1%
CC1CCN(C(=O)c2ccc(NC(=O)C3CCCO3)cc2)CC1 (stereo unspecified)	0.71µM*	-12%	-2%	-4%
Cc1ccc(-c2nc3ccccc3[nH]2)s1	?	13µM*	13µM*	-5%
SMILES	HPGD block	p53ts 39C tox	p53ts 32C kill	12-hLO inh
Cc1cc(C)cc(NC(=S)NCC2CCCO2)c1 (stereo unspecified)	14µM*	/	/	-9%
CCc1c(C)nc2nncn2c1NCc1ccc(Cl)cc1	/	-19%	5%	/
CCOC(=O)c1ccc(NC(=O)CSc2nc(C)cc(=O)[nH]2)cc1	28µM*	7%	5%	-9%
CC(=O)N1c2ccc(S(=O)(=O)N3CCCCCC3)cc2CC1C(=O)NCc1ccccc1 (stereo unspecified)	/	-23%	2%	/
COC(=O)C(C)Sc1n[nH]c(=S)s1 (stereo unspecified)	25µM*	/	/	-7%
Cc1cc(F)ccc1NC(=O)Cn1c(=O)ccc2cc(S(=O)(=O)N3CCC(C)CC3)ccc21	/	-27%	6%	/
Cc1ccc(C2C(C#N)=C(N)Oc3cc4c(cc32)OCO4)cc1 (stereo unspecified)	-22%	-12%	-3%	-25%
CCOc1cc(/C=C2\SC(=N)N(c3nonc3N)C2=O)ccc1OCC(N)=O	13µM*	/	/	5%
Cc1ccc(CNC(=O)CCN2C(=O)C(C)Oc3ccc(C)cc32)cc1 (stereo unspecified)	/	-1%	10%	/
COCCCNC(=O)c1cccc(OC)c1OC	7.1µM*	6%	-7%	-2%
Cc1nn(-c2ccccc2)c(Cl)c1/C=C1\SC(=S)NC1=O	16µM*	/	/	-13%
CC(C)c1ccc(SCc2noc(C(=O)NCC3CCCO3)c2C(=O)O)cc1 (stereo unspecified)	7.9µM*	/	/	3%
CCOc1ccc(-n2c(SCC(=O)N3CCCC3)nc3c([nH]c4ccccc43)c2=O)cc1	/	-24%	6%	/
CN1CCN(C(=S)NC(=O)/C=C/c2ccccc2)CC1	-4%	/	/	4%
Cc1cc(C)nc(SC2=CS(=O)(=O)c3ccccc32)n1	-22%	?	-30%	-2%
CCOc1cccc2cc(-c3nc4sc(C(=O)Nc5ccc(C)cc5)c(C)c4c(=O)[nH]3)c(=O)oc12	/	-11%	-2%	/
O=C(NC1CC1)c1nc2c(nnn2Cc2ccccc2Cl)c(=O)[nH]1	16µM*	14%	4%	3%
CC(=O)c1ccc(-c2c(C)cc3oc(=O)cc(-c4ccccc4)c3c2C)cc1	?	/	/	-1%[0.00818 µM]
Cc1ccc2c(c1)Sc1ccccc1CC2=O	25µM*	/	/	-4%
CC(=O)c1cccc(NC(=O)c2sc3nc4c(cc3c2N)CCCC4)c1	/	13µM*	?	/
Cc1cccc(N2CCN(c3ncnc4onc(C)c34)CC2C)c1 (stereo unspecified)	/	20µM*	?	/
CCOC(=O)c1cnn(-c2ncnc3sc4c(c23)CCC4)c1N	7.9µM*	6%	-4%	4%
Cc1ccc(CSc2nc3cccnc3n2Cc2ccc(C(=O)NCCc3cccs3)cc2)cc1	/	/	5µM*	/
CC(=O)N1CCc2c(sc3c2c(=O)n(-c2ccccc2Cl)c(=O)n3C)C1	/	-14%	-2%	/
Cc1cccc(N=C2NC(=O)/C(=C/C=C/c3ccco3)S2)c1C	7.9µM*	/	/	?
SMILES	HPGD block	p53ts 39C tox	p53ts 32C kill	12-hLO inh
O=C(Nc1ccc(C(=O)OCc2cc(=O)n3c4c(sc3n2)CCCC4)cc1)c1ccc(Cl)cc1	/	0%	0%	/
CN1c2cc(Cl)ccc2-c2nc(SCC(=O)Nc3ccc(F)cc3F)ncc2S1(=O)=O	/	10µM*	-12%	/
CCCn1c(SCC(O)c2ccccc2)nc2ccccc21 (stereo unspecified)	/	-11%	1%	/
CCc1ccc(CNC(=O)c2cnc3sc(N(CC)CC)nn3c2=O)cc1	/	-9%	-4%	/
COCC(=O)NCc1ccc2c(c1)cc(C)n2C	25µM*	2%	-6%	0%
CCNc1oc(COc2ccccc2F)nc1C#N	14µM*	6%	1%	-9%
COc1cc(-c2nc3cnccn3c2Nc2ccc(C)cc2)ccc1O	?	/	/	-11%
Cc1ccccc1NS(=O)(=O)c1ccc2[nH]c3c(c2c1)CCCCC3	/	25µM*	9%	/
CCOc1ccc(NC(=O)CN2C(=O)COc3ccc(S(=O)(=O)Nc4ccccc4)cc32)cc1	/	-8%	-1%	/
CCCCCCCCC	2%	-2%	-18%[1.84 µM]	1%
COc1ccc(Cl)cc1NC(=O)N1CCN(Cc2cc(=O)n3nc(-c4ccccc4)sc3n2)CC1	/	31%	1%	/

Bioassay records (PubChem BioAssay)
